An excerpt weighted towards active compounds, which were near 4.3% of everything screened.
HSF1 inh: HSF1 inhibition; NIH3T3-HGL HSE-luciferase, MG132-induced, luminescence 8 h; active compounds read low; activity change, negative = inhibition, % at 7.5 µM (by protocol); hit rate 0.77% among 300,000;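 active = more than half of replicate wells show activity change below -50%, luminescence cut by over half; inconclusive = some wells, but at most half, below -50%; inactive = no replicate well below -50%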;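 also: luciferase reports HSF-1 transcriptional activity via heat shock element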
HSF1 activator: increases HSF-1 driven luciferase reporter signal; NIH3T3-HGL HSF-1 luciferase reporter, MG132, 8 h; 100% = twice DMSO control signal; activation, % at 9 µM; hit rate 1.7% among 300,000; AID 504408;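 active = mean replicate activation of at least 50% with a set share of replicates each reaching 50%; inconclusive = only one of those two conditions met; inactive = mean below 50% and too few replicates reaching it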
esBAF inh: blocks esBAF chromatin remodeling in mouse ES cells. Bmi1-luciferase knock-in reporter, 24 h; 100% = twice the neutral-well signal. reporter increase, % at 12.5 µM. hit rate 2% among 350,000; in the data active = activation above about 40%; inconclusive = no clear call, values can overlap the other calls;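 also: a rise in the Bmi1 reporter signal indicates esBAF inhibition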
Wnt bcat act: Wnt/beta-catenin pathway activation | Wnt/beta-catenin reporter cell assay, activator, plate reader | activation, % at 9.35 µM | hit rate 1.2% among 300,000 | AID 743398; in the data active = activation above about 30%, passing the limit was not always enough; inconclusive = no clear call, values can overlap the other calls
MITF act: increases MITF-driven TRPM1 promoter luciferase signal. SK-MEL-5 TRPM1-promoter luciferase, 24 h; % of positive control, neutral wells = 0. activation, % at 12.5 µM. hit rate 0.75% among 300,000;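 active = mean activation of at least 80% with every replicate also reaching 80%; inconclusive = mean reaches 80% but some replicate falls short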
SMARCA2 activ: SMARCA2 function activation, primary screen; MG213 cells, MMTV-luciferase reporter, dexamethasone, overnight; activation, % at 9.1 µM; hit rate 1% among 370,000; AID 652017; in the data active = activation above about 7.8%
SMARCA2 act conf: SMARCA2 activation, confirmation screen. MG213 cells, MMTV-luciferase with dexamethasone, luminescence, overnight; MG213 cells expressing E1A, Rb sequestered; DMSO wells 0%, reference activator 100%. AID 652260. shares compounds with SMARCA2 activ. activation, % at 9.1 µM. hit rate 30% among 3,500;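 active = activation above its plate's cutoff, the mean activation of tested wells plus 3 SD, cut at about 7.9% in these data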
GAL4-VP16 Luc: GAL4-VP16 reporter activation counter-screen; HEK293 GAL4-VP16 pG5luc reporter, luciferase luminescence; scaled: DMSO wells 0%, SAHA wells 100%; activation, % at 9.1 µM; AID 686939; shares compounds with SMARCA2 activ; hit rate 41% among 3,500;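 active = activation above the solvent-only control well mean plus 3 SD, averaged across control plates, cut at about 5.2% in these data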
A number is an active result; i = inactive; ? = inconclusive; nt = no result given.

SMILES | HSF1 inh | HSF1 activator | esBAF inh | Wnt bcat act | MITF act | SMARCA2 activ | SMARCA2 act conf | GAL4-VP16 Luc
Cc1cccc(-n2cnc3sc(C)c(C)c3c2=O)c1 | i | i | i | i | nt | i | nt | nt
CO[C@H]1CN(C)C(=O)c2cc(NS(=O)(=O)c3ccccc3C)ccc2OC[C@@H](C)N(C)C[C@H]1C | nt | nt | i | nt | nt | nt | nt | nt
Cc1ccc(-c2cc[n+](Cc3ccccc3)cc2)cc1 | nt | nt | nt | i | i | i | nt | nt
O=C(CCc1ccccc1)Nc1ccc2c(c1)OCCO2 | i | i | i | i | i | 8.2 | 10 | 11
CCCC#Cc1ccc2c(c1)O[C@H](CN(C)C)[C@H](C)CN([C@H](C)CO)S2(=O)=O | nt | nt | i | nt | nt | nt | nt | nt
COc1ccc(S(=O)(=O)N(C)C[C@H]2Oc3c(NC(=O)NC4CCCCC4)cccc3C(=O)N([C@H](C)CO)C[C@H]2C)cc1 | nt | nt | i | nt | nt | nt | nt | nt
COc1ccc(Cc2nc3ccc(C(=O)NCc4cc(C)no4)cc3o2)cc1 | i | i | 65 | i | 91 | 10 | i | 5.7
CCSc1nnc(NC(=O)c2csc(C)c2)s1 | i | i | i | i | 84 | 8.1 | i | 8.8
CO[C@H]1CN(C)C(=O)c2cc(NC(=O)C3CCOCC3)ccc2OC[C@@H](C)N(Cc2cccnc2)C[C@H]1C | nt | nt | i | nt | nt | nt | nt | nt
Cc1ccsc1C(=O)NNC(=O)C1CC=CCC1C(=O)O (stereo unspecified) | i | i | nt | i | i | 8.6 | i | i
Cc1ccc(OCc2cc(C(=O)N3CCCCCCC3)no2)cc1C | i | i | i | i | i | i | nt | nt
Cc1ccc(CSc2nnc(-c3ccncc3)n2N)cc1 | i | i | nt | i | nt | 8.8 | i | i
S=c1[nH]nc(-c2ccc(Cl)cc2Cl)n1Cc1ccccc1 | i | i | nt | i | i | i | nt | nt
C/C(=N\Nc1cccc([N+](=O)[O-])c1)c1ccccc1O | i | i | nt | i | i | 12 | i | i
COCCCNC(=O)c1cc(OC)c(OC)c(OC)c1 | i | i | i | nt | i | i | nt | nt
O=C(O)c1cccc(N/N=C/c2cccs2)c1 | -58 | i | nt | i | i | 12 | i | 14
C/C=C/c1ccc2c(c1)O[C@H](CN(C)C(=O)NC1CCCC1)[C@H](C)CN([C@@H](C)CO)S2(=O)=O | nt | nt | i | nt | nt | nt | nt | nt
COc1ccc(CNC(=O)c2ccc(N(C)S(=O)(=O)c3ccc(C)cc3)cc2)cc1 | i | i | nt | i | i | i | nt | nt
COc1ccc(-n2nc3cc(C)c(NC(C)=O)cc3n2)cc1 | i | i | i | i | i | 8.1 | i | 8.9
COC(=O)Nc1ccc(OCc2ccccc2)cc1 | i | i | ? | i | i | 14 | 18 | i
C[C@H]1CN([C@@H](C)CO)C(=O)c2cccc(NC(=O)C3CC3)c2O[C@@H]1CN(C)Cc1ccc(Oc2ccccc2)cc1 | nt | nt | i | nt | nt | nt | nt | nt
CC(C)(C)n1cnc2cc(NCc3ccccc3O)ccc21 | i | i | i | i | i | i | nt | nt
O=C(Cn1ncc(Cl)c(Cl)c1=O)c1ccc(Cl)cc1 | i | 56.1 | nt | nt | i | 20.0 | i | i
CCC(=O)N1[C@@H]2c3ccc(C4=CCCC4)c(=O)n3C[C@@H]2[C@@H](CO)[C@@H]1C(=O)NCc1ccccc1 | nt | nt | i | nt | nt | nt | nt | nt
Cc1ccnc(NC(=O)Cn2cc([N+](=O)[O-])cn2)c1 | i | i | nt | i | i | 16.1 | i | 5.8
SMILES | HSF1 inh | HSF1 activator | esBAF inh | Wnt bcat act | MITF act | SMARCA2 activ | SMARCA2 act conf | GAL4-VP16 Luc
CCCC(=O)O[C@]1(C(=O)COC(C)=O)CC[C@H]2[C@@H]3C[C@H](F)C4=CC(=O)C=C[C@]4(C)[C@@]3(F)[C@@H](O)C[C@@]21C | i | i | i | i | i | 11 | i | i
Cc1ccccc1CN1CCN(Cc2cc3ccccc3o2)CC1CCO (stereo unspecified) | i | i | i | i | i | i | nt | nt
C[C@H](CO)N1C[C@H](C)[C@H](CN(C)Cc2ccc(C(=O)O)cc2)Oc2ccc(NC(=O)Nc3ccc(F)cc3)cc2C1=O | nt | nt | i | nt | nt | nt | nt | nt
Oc1cccc(Nc2ncnc3ccccc23)c1 | i | i | nt | i | i | 8.1 | i | i
Cc1ccc(NC(=O)CNC(=O)c2cccc(C)c2)nc1 | i | i | i | i | i | 8.4 | i | i
Cn1ncc([N+](=O)[O-])c1C(=O)Nc1ccc(-c2nc3ccccc3[nH]2)cc1 | i | i | 56 | nt | i | 9.6 | 12 | i
Cc1ccc(C(=O)Nc2cc(Cl)ccc2OC(=O)c2ccc(C)cc2)cc1 | i | i | nt | nt | nt | 8.0 | i | 10.3
COc1ccc(NC(=O)C2C(c3ccc4c(c3)OCO4)=Nc3ccccc3N2C(C)=O)cc1 (stereo unspecified) | nt | nt | nt | 35 | nt | 9.2 | 8.0 | 6.4
CC(C)C(C(=O)NCc1ccco1)N(CC1CCCO1)C(=O)CNS(=O)(=O)c1ccccc1 (stereo unspecified) | i | i | nt | i | i | i | nt | nt
CCOc1ccc(NC(=O)C2Cc3ccccc3CN2S(=O)(=O)CC)cc1 (stereo unspecified) | i | i | i | i | i | 10.3 | i | i
COc1cccc(S(=O)(=O)N[C@H]2CC[C@H](CCn3cc(-c4ccc(F)cc4)nn3)O[C@H]2CO)c1 | nt | nt | i | nt | nt | nt | nt | nt
c1ccc2[nH]c(-c3ccc4c(c3)OCO4)nc2c1 | i | i | nt | i | nt | 8.1 | 22 | 12
O=C(Nc1ccc2c(c1)OCO2)c1cccs1 | i | i | ? | nt | i | 10.1 | 11.7 | 9.6
CCCN(C)C[C@@H]1OCCCC[C@H](C)Oc2ccc(NC(=O)CCC(F)(F)F)cc2C(=O)N([C@@H](C)CO)C[C@@H]1C | nt | nt | i | nt | nt | nt | nt | nt
CCCCNc1ncnc2c1cnn2-c1ccc(Cl)cc1 | i | i | i | i | i | 10.5 | i | 9.8
COc1cc(/C=C/c2ccc3cccc(O)c3n2)cc(Br)c1OC | i | i | 66 | ? | i | 8.4 | i | 34
O=C(O)c1cccc2cc(-c3ccccc3)oc(=O)c12 | i | i | i | i | nt | i | nt | nt
C=CCNc1ncnc2c1cnn2-c1ccc(Cl)cc1 | i | i | i | ? | nt | 11.7 | 8.3 | 11.5
Clc1ccc(-n2ncc3c(NCc4ccccn4)ncnc32)cc1 | i | i | 67.9 | i | i | 11.5 | 11.3 | 6.0
COc1ccc(CCNC(=O)[C@@H](NC(=O)N2CCn3c2nc2ccccc23)C(C)C)cc1OC | i | i | i | i | i | i | nt | nt
